Source: PubChem
Hsp90 Hop PPI: changes Hsp90-Hop TPR2A binding signal, up or down; AlphaScreen TPR2A-His6 binding biotin-Hsp90 C-terminal peptide; Potency, µM (top dose mostly 57 µM), without a hit: top-dose activity change, negative = inhibition; actives 0.44% (n = 71,000); active = well fitted curve in either direction with a large enough effect; inconclusive = small, poorly fitted or top-dose-only effect, or another doubt; note: potency is the fitted concentration of half-maximal effect; % is set by controls: 0 for no effect and ±100 for the full control effect
BRCT inh green: blocks human BRCA1 BRCT binding to phosphopeptide, green readout; AID 875; actives 0.05% (n = 75,000); P38398; BRCA1 BRCT-phosphopeptide binding, green fluorescence polarization; Potency, µM (highest dose often 76.9 µM), for inactives: at the highest dose activity change, negative = inhibition, most hits filed as inhibitors;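 note: potency is the fitted concentration of half-maximal effect; plate controls were peptide without protein for full effect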
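Compounds were incubated for 12 min at room temperature with a complex of 100 nM fluorescein-tagged pBACH1 decapeptide and 250 nM His-tagged BRCT protein. Buffer was phosphate pH 7.3 with EDTA, DTT and Tween 20. Disruption of binding lowers the polarization signal.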
Pol III holo inh: DNA polymerase III holoenzyme inhibition; AID 603; reconstituted DNA polymerase III holoenzyme replication, biochemical; actives 0.25% (n = 71,000); Potency, µM (doses to about 57.1 µM), inactives show at the top dose activity change, negative = inhibition; note: potency is the fitted concentration of half-maximal effect; % is set by controls: 0 for no effect and ±100 for the full control effect
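Reconstituted *E. coli* holoenzyme (0.35 nM Pol III, 1 nM beta, 154 nM SSB, 2 nM primase) was preincubated with compound for 15 min at RT. Synthesis on 1.4 nM ssM13Gori ran 35 min, then was stopped with PicoGreen/EDTA and read as dsDNA fluorescence.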
YjeE inh: inhibitors of E. coli YjeE (TsaE) | P0AF67 | purified YjeE enzyme, qHTS inhibition assay | Potency, µM | actives 0.05% (n = 71,000) | AID 605
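Fluorescence polarization of a BODIPY Texas Red–ADP probe (2 uM) bound to purified YjeE (10 uM) was read after 15 min room-temperature incubation with compounds. Loss of polarization marks inhibitors; ADP serves as titrated control.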
BRCT inh red: inhibitors of human BRCA1 BRCT-phosphoprotein interaction (red fluorophore) | BRCT-phosphopeptide binding, red fluorescence polarization | Potency, µM (titrated, usually from 76.9 µM), for inactives: top-dose activity change, negative = inhibition, actives largely listed as inhibitors | actives 0.03% (n = 75,000) | AID 892; note: % is set by controls: 0 for no effect and ±100 for the full control effect
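Rhodamine-labelled pBACH1 10-mer (100 nM) bound to BRCT domain (100 nM) at pH 7.3; compounds incubated 12 min room temperature, polarization read. Free peptide defines full inhibition; unlabelled decapeptide titrated as control.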
An asterisk follows results filed as active; ! = repeats disagree; [ ] = remark or other dose. In the library only some 0.53% were active in any assay of this set; here they are far more common. Unless noted, calls come from the whole dose curve; as a rule, active = well fitted curve in the direction sought with a large enough effect; inconclusive = small, poorly fitted or top-dose-only effect, or another doubt; inactive = no such curve, though single readings can be large; an effect the other way counts as inactive or inconclusive.

Results for CCCCCCC1Cc2cc(OC)c(OC)cc2C(C(C(=O)OCC)C(=O)OCC)O1 (configuration not stated) ?
BRCT inh green: -1%[15.4 µM]; BRCT inh red: -1%[15.4 µM]

What do the screens show for `CN(C)c1ccc(C(=C2C=CC(=[N+](C)C)C=C2)c2ccc(N(C)C)cc2)cc1`?
Hsp90 Hop PPI: inconclusive; BRCT inh green: -2%[3.08 µM]; Pol III holo inh: 40µM*; YjeE inh: 5µM*; BRCT inh red: -4%

How did O=[N+]([O-])c1ccc2c(N=Nc3ccc4ccccc4c3O)c(O)cc(S(=O)(=O)O)c2c1 do in these assays?
Hsp90 Hop PPI: inconclusive; BRCT inh green: -2%[15.4 µM]; Pol III holo inh: -19%[11.4 µM]; YjeE inh: 7.9µM*; BRCT inh red: -3%[15.4 µM]

What do the screens show for `COC(=O)N1CCC2(CC1)CN(c1cccc(-c3ccccc3)c1)C2`?
Hsp90 Hop PPI: -3%; BRCT inh green: -3%; Pol III holo inh: -11%; YjeE inh: inactive; BRCT inh red: -1%

Results for O=C(N/N=C1/C[C@@H](O)[C@@H](O)[C@@H]2[C@@H]3C(=O)N(C4CCCCC4)C(=O)[C@H]3CC[C@@H]12)OCc1ccccc1 ?
BRCT inh green: 0%[15.4 µM]; BRCT inh red: -1%[15.4 µM]

How did O=S(=O)(O)c1ccc2c(N=Nc3cccc4ccccc34)c(O)c(S(=O)(=O)O)cc2c1 do in these assays?
Hsp90 Hop PPI: -29%[11 µM]; BRCT inh green: -25%[15.4 µM]; Pol III holo inh: -9%[11.4 µM]; YjeE inh: inactive; BRCT inh red: -18%[15.4 µM]

What do the screens show for `O=C(OCC(=O)c1ccccc1Br)c1ccccn1`?
Hsp90 Hop PPI: 25µM*; BRCT inh green: 1%; Pol III holo inh: 4%; YjeE inh: inactive; BRCT inh red: -1%

How did CC(C)[C@@H](CC(=O)N[C@@H]1CCNC[C@H]1C(=O)N[C@H](CC(=O)N[C@@H](CCC(=O)O)CC(=O)O)Cc1ccccc1)NC(=O)C[C@H](Cc1c[nH]c2ccccc12)NC(=O)[C@@H]1CCCC[C@H]1N do in these assays?
Hsp90 Hop PPI: 32µM*; Pol III holo inh: 0%; YjeE inh: inconclusive

What do the screens show for `COc1ccc(C(=O)COC(=O)CN2CC(=O)Oc3ccccc32)cc1Br`?
Hsp90 Hop PPI: 6.3µM*; BRCT inh green: 4%; Pol III holo inh: -6%; YjeE inh: inactive; BRCT inh red: -3%

Results for Nc1c2ccccc2nc2ccccc12 ?
Hsp90 Hop PPI: -3%; BRCT inh green: 0%[3.08 µM]; Pol III holo inh: 40µM*; YjeE inh: inactive; BRCT inh red: 0%

What do the screens show for `COc1cccc(-c2nc(NC3CCNCC3)c3ccccc3n2)c1`?
Hsp90 Hop PPI: 3%; BRCT inh green: -1%; Pol III holo inh: 32µM*; YjeE inh: inactive; BRCT inh red: -6%

How did CCOC(=O)C1=C(C)NC(C)=C(C(=O)OC)[C@@H]1c1cccc(Cl)c1Cl do in these assays?
Hsp90 Hop PPI: 9%[26 µM]; BRCT inh green: 0%[34.4 µM]; Pol III holo inh: -15%[25.6 µM]; YjeE inh: inactive; BRCT inh red: 1%[34.4 µM]

What do the screens show for `C=CC1=C(C)C2=NC1=CC1=NC(=CC3=NC(=CC4=NC(=C2)C(C)=C4CCC(=O)O)C(CCC(=O)O)=C3C)C(C=C)=C1C.[Zn]`?
Hsp90 Hop PPI: 5µM*; BRCT inh green: inconclusive; Pol III holo inh: 25µM*; YjeE inh: 79µM*; BRCT inh red: 32µM*

How did CCCCC(=O)Nc1sc2c(c1C(N)=O)CCC2 do in these assays?
Hsp90 Hop PPI: -7%; BRCT inh green: -1%; Pol III holo inh: -5%; YjeE inh: inactive; BRCT inh red: 0%

What do the screens show for `O=c1[nH]n(-c2cccc3cccnc23)c(=O)c2ccccc12`?
Hsp90 Hop PPI: -4%; BRCT inh green: 0%; Pol III holo inh: -4%; YjeE inh: inactive; BRCT inh red: -1%

Results for CCC1(CC)NC(=O)N(CC(=O)Nc2sc3c(c2C(N)=O)CCC3)C1=O ?
Hsp90 Hop PPI: -10%; BRCT inh green: -1%; Pol III holo inh: 20µM*; YjeE inh: inactive; BRCT inh red: -6%

Results for C=C1CC[C@@H]2[C@](C)(CC[C@@H](O)[C@]2(C)CO)[C@@H]1C/C=C1/C(=O)OC[C@H]1O ?
Hsp90 Hop PPI: inconclusive; Pol III holo inh: -4%; YjeE inh: inactive

What do the screens show for `O=C(O)[C@@H]1CCCN[C@H]1C(=O)O`?
Hsp90 Hop PPI: -6%; BRCT inh green: -3%; Pol III holo inh: -2%; YjeE inh: inactive; BRCT inh red: 1%

How did Nc1ncnc2c1ncn2[C@@H]1O[C@@H](CO)[C@H](O)[C@@H]1O do in these assays?
Hsp90 Hop PPI: -7%; BRCT inh green: 1%; Pol III holo inh: -6%; YjeE inh: inactive; BRCT inh red: -1%
